Among all 16,000 compounds or so, about 5,100 (32%) were called active. Roughly 25% stayed inconclusive and do not appear here. The list shows a part of the results. A number with no mark means an inactive call. The call rests on the fitted dose curve; in most records, active means well fitted curve in the direction sought with a large enough effect; inconclusive means small, poorly fitted or top-dose-only effect, or effect the other way; inactive means no such curve, though single readings can be large or run the other way.
On the % scale 0 is the no-effect control and ±100 the full control effect.

The test deals with Cytochrome P450 3A4 (Homo sapiens) (UniProt P08684). The experiment in a line: Cytochrome panel assay with activity outcomes. As to conditions: recombinant CYP, pro-luciferin dealkylation, luminescence, p450-cyp3a4; series mostly up to 57.1 µM.
Sequence of Cytochrome P450 3A4 (Homo sapiens) (P08684 whole entry, looked up): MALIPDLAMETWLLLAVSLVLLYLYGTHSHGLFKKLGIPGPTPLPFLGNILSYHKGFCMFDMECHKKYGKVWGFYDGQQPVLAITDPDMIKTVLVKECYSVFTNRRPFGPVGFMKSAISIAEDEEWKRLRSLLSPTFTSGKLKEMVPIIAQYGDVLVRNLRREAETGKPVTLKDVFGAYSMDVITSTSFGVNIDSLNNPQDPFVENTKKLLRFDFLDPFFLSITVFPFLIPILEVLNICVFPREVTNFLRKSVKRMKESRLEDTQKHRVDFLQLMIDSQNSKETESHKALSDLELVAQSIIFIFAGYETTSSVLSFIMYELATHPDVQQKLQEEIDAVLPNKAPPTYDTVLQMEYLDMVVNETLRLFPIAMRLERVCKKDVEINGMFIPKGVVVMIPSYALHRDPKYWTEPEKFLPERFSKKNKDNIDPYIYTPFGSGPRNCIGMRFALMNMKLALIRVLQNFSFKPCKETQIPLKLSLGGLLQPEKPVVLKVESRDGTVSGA
For `CN1CCc2cc(Cl)c(O)cc2[C@@H](c2ccccc2)C1`, the AC50 result is “inactive”. Regarding `OCCCN=C1CCCCC1`, the activity, negative = inhibition is -15.7% [at 11.4 µM]. Take `Cc1ccc(C(=O)Nc2ccccc2Oc2ccccc2)cc1[N+](=O)[O-]`: the AC50 entry is “inactive”. The same measure, in the same setting: as for `Cc1cccc(N2CCN(C(=O)CCCn3c(=S)[nH]c4cc5c(cc4c3=O)OCO5)CC2)c1C`, the figure is 0.794 µM (active); as for `CC1CCC(C(C)C)C(OCC(O)CN2CCN(Cc3ccccc3)CC2)C1` (stereo unspecified), “inactive”; as for `COc1ccc(-c2cc(=O)c3c(O)cc(O)cc3o2)cc1`, 2.51 µM (active). For `CC(C)NC(=O)N1CCCC2(CCN(C(=O)c3cc(C(F)(F)F)cc(C(F)(F)F)c3)CC2)C1`, the half-maximal activity concentration (AC50) was 25.1 µM (active). For the molecule `CC(=O)OC[C@@H]1O[C@@H](O/N=C2/C[C@@H](O)[C@@H](O)[C@@H]3[C@@H]4C(=O)N(C5CCCCC5)C(=O)[C@H]4CC[C@@H]23)[C@H](OC(C)=O)[C@H](OC(C)=O)[C@@H]1OC(C)=O`, the activity, negative = inhibition was -21.5% [at 11.4 µM]. In the case of `Cc1ccc(CCN2CC(C(=O)NCCN3CCOCC3)CC2=O)cc1` (stereo unspecified), the AC50 result is “inactive”. With `O=c1c(-c2ccc(F)cc2)nc2cncnc2n1C1CC1`, the AC50 entry is “inactive”. Still for that read-out and setting: with `Cc1ccc(NC(=O)c2cc([N+](=O)[O-])ccc2NCc2cccnc2)cc1Cl` the figure was 3.98 µM (active); with `Cc1cnn(CCC(=O)NNC(=S)Nc2cccc(Cl)c2)c1`, 12.6 µM (active).

For the molecule `Nc1nc(Br)c2ccccc2c1-c1ccc(F)cc1`, the AC50 is 14.1 µM (active).

As to `O=c1nc(N2CCCCCC2)nc(N2CCCCCC2)[nH]1`, the AC50 result is “inactive”. Turning to `CCCn1nnnc1-c1cc(Cl)cc(Cl)c1`, the activity, negative = inhibition is 29.9% [at 2.29 µM].

`COc1ccccc1CNc1ncnc2ccc(-c3c(C)noc3C)cc12`: the AC50 is 12.6 µM (active). Turning to `c1ccc2c(NC3CC3)nc(-c3ccoc3)nc2c1`, the AC50 was 3.98 µM (active). Turning to `Cc1noc(C)c1-c1cc(Nc2ccccc2)ncn1`, the AC50 entry is “inactive”.

Consider `CCN(c1ccccc1)S(=O)(=O)c1ccc(NC(=S)NC(=O)c2ccc(Br)o2)cc1`, for which the AC50 entry was “inactive”. With `CC(C)NC(=O)c1ccc(-c2cccc(C(F)(F)F)c2)o1`, the AC50 result is “inactive”. Still for that read-out and setting: with `COc1ccccc1CNc1ccnc(-c2ccc(C(=O)N(C)C)cc2)n1` the figure was 25.1 µM (active); with `O=S(=O)(N/N=C\c1cccn1-c1ccccc1)c1ccc2ccccc2c1`, 7.08 µM (active). `Cc1c(NC(=O)CSc2nnc3c4ccccc4n(CCc4ccccc4)c3n2)c(=O)n(-c2ccccc2)n1C`: the AC50 is 10 µM (active). Consider `C[N+]1(CCC(=O)c2ccco2)CC2CCC(CC2)C1` (stereo unspecified), for which the activity, negative = inhibition was 1.47% [at 11.4 µM]. Take `CCOc1ccc(NC(=O)CN2CCN(S(=O)(=O)c3ccc(Cl)cc3)CC2)cc1`: the AC50 is 14.1 µM (active). Consider `Cc1noc2ncnc(Oc3ccc4ccccc4c3)c12`, for which the AC50 result was “inactive”.

The term AC50 denotes the concentration at which the activity in the assay is half-maximal.

Source of the values: PubChem BioAssay AID1851 (National Center for Advancing Translational Sciences (NCATS), 2009).
